Screening results (PubChem BioAssay)
TWEAK Fn14 block: inhibitors of TWEAK-Fn14 signaling, primary screen, luciferase reporter cells, uHTS; inhibition, % at 10 µM; 2% of 360,000 active; AID 1159606, 2016; TWEAK-stimulated Fn14 reporter cells, luciferase luminescence, 8 h; in the data active = inhibition above about 50%
LGR2 inh: inhibitors of bursicon-induced LGR2 CRE-luciferase signal, primary screen, cell-based, HEK293, CRE-luciferase reporter, bursicon stimulation | Drosophila bursicon receptor LGR2 (rickets) | bursicon-stimulated, 4 h | inhibition, % at 9.99 µM | 0.35% of 380,000 active;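 active = drop in luminescence signal, shown as inhibition above about 50% in the replicate tests, limit read from the data, passing the limit was not always enough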;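 also: agonist challenge used bursicon conditioned medium at about half maximal strength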
EWS-Fli block: EWS/Fli-driven NR0B1 reporter inhibitors, primary screen, A673 cells, NR0B1 luciferase, luminescence, MLPCN library; viability-normalised; inhibition, % at 12.6 µM; 0.67% of 350,000 active;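 active = mean inhibition of at least 50% after viability correction, with every replicate also passing that limit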;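 also: firefly luciferase signal divided by Alamar Blue viability fluorescence both relative to DMSO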
KKLEB cytotox: cytotoxicity in KKLEB CF airway cells, primary screen, cytotoxicity control for CF NF-kB inhibitor project, cell-based, uHTS, fluorescence assay plates; KKLEB CF airway cells viability, ATPlite luminescence, overnight; hits give low values; cells stimulated with P. aeruginosa culture filtrate; AID 602141, 2011; activity change (cytotoxicity), % at 5 µM; 0.36% of 360,000 active;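 active = corrected activity change at or below -50% at 5 µM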
CF NFkB inh: inhibitors of PAF-induced NF-kB signaling, primary screen, cell-based, GFP fluorescence, uHTS; KKLEB NF-kB-GFP reporter, GFP fluorescence overnight; inhibition, % at 5 µM; 0.86% of 360,000 active;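 active = at least 50% inhibition at 5 µM, scaled per plate between neutral and stimulator controls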;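 also: PAF is a Pseudomonas aeruginosa culture filtrate used as stimulus; plate controls were PAF-stimulated DMSO wells for no effect and unstimulated DMSO wells for full effect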
TROY signal inh: inhibitors of TROY-driven NF-kB signaling, primary screen, Q293 LMP1-TROYcd cells, NF-kB luciferase, uHTS; Q293 LMP1-TROYcd NF-kB luciferase reporter, 4 h; inhibition, % at 10 µM; 0.98% of 360,000 active; AID 1347056, 2019;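 active = compounds whose plate-normalised and pattern-corrected inhibition of the luciferase reporter signal at the single screening dose is 50% or more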
Active calls of the source: *; · = no result shown. Only some compounds are listed: those with a hit (about 2.6% of all), similar ones and a draw of the others.

SMILES | TWEAK Fn14 block | LGR2 inh | EWS-Fli block | KKLEB cytotox | CF NFkB inh | TROY signal inh
Cc1ccc2c(C)nc(Nc3nc(CSc4nc5ccccc5[nH]4)cc(=O)[nH]3)nc2c1 | 96* | 32 | -4 | -58* | 99* | 68*
Cc1ccc(S(=O)(=O)N(C)C[C@@H]2Oc3c(NC(=O)C4CCOCC4)cccc3C(=O)N([C@@H](C)CO)C[C@@H]2C)cc1 | · | 1 | 4 | · | · | ·
COc1cccc2oc3cc(C#CC4(O)CCCCC4)ccc3c(=O)c12 | 73* | 11 | 37 | -34 | 1 | 77*
C[C@H](CO)N1C[C@H](C)[C@@H](CN(C)Cc2ccncc2)OCCCC[C@H](C)Oc2ccc(NS(=O)(=O)c3ccc(F)cc3)cc2C1=O | · | -5 | 0 | · | · | ·
CC(=O)c1ccc(Nc2nc(N3CCOCC3)nc(N3CCOCC3)n2)cc1 | 83* | -15 | -36 | -1 | -5 | -45
CCOCCn1c(COc2ccc(C)cc2)nc2ccccc21 | -45 | -23 | · | -4 | 4 | -91
Cc1noc(C)c1NC(=O)N(C)C[C@@H]1Oc2ccc(NC(=O)NC(C)C)cc2C(=O)N([C@H](C)CO)C[C@H]1C | · | -23 | -5 | · | · | ·
O=C(CSC1=NCCS1)Nc1ccnc2ccccc12 | 52* | 4 | · | -8 | 32 | 29
NC(=O)NC(=O)COC(=O)/C=C/c1cccc(Br)c1 | -5 | · | -24 | 11 | -11 | 4
O=C(CCCc1nc(-c2ccccc2Cl)no1)NC1CCCC1 | 92* | -14 | · | -9 | 4 | 52*
CN1C(=O)c2cc(NC(=O)Nc3ccccc3F)ccc2OC[C@@H]2O[C@@H](CC(=O)O)CC[C@@H]21 | · | 4 | 5 | · | · | ·
COc1ccc(-c2nn(-c3ccccc3)cc2/C=C2/SC(=S)N(CCC(=O)O)C2=O)c(C)c1 | 14 | · | 6 | -7 | -2 | 61*
O=C(Nc1ccsc1C(=O)O)c1cccc(Oc2ccccc2)c1 | 53* | 46 | -18 | -6 | -14 | 53*
C[C@H]1CN([C@@H](C)CO)C(=O)c2cc(C#Cc3cccnc3)cnc2O[C@H]1CN(C)S(=O)(=O)c1ccccc1F | · | 11 | -7 | · | · | ·
CC(CCN1CCOCC1)c1ccccc1 (stereo not given) | 60* | 12 | 4 | -2 | 3 | 5
CCOC(=O)c1c(-c2ccccc2)csc1NC(=O)CCN1CCOCC1 | 3 | 4 | · | -2 | 6 | -12
CCOc1ccc(-c2csc(NC(=O)CSC3=NC(=O)CN3C(C)=O)n2)c2ccccc12 | -14 | 11 | · | 6 | -17 | -15
O=C(NCc1ccco1)/C(=C/C=C/c1ccccc1)NC(=O)c1ccco1 | 0 | 4 | 9 | -6 | 12 | -30
O=C(O)CN1C(=O)/C(=C\c2ccccc2OCc2ccc(Cl)cc2)SC1=S | -24 | 13 | -3 | 7 | -2 | -33
CC(=O)c1c(C)oc2c1C(=O)c1ccccc1C2=O | 24 | -4 | · | -26 | 86* | 28
O=[N+]([O-])c1ccc(COc2ccc(-c3[nH]ncc3-c3ccc(Cl)cc3)c(O)c2)cc1 | 51* | 10 | · | 3 | -12 | 23
O=C1CC(c2ccsc2)Sc2ccccc2N1 (stereo not given) | 2 | 9 | -2 | -3 | -1 | -5
COc1cc(N/N=C/c2ccc(N(C)C)cc2)ncn1 | 60* | 74* | -3 | -46 | -1 | 43
O=C(C[C@H]1C[C@@H]2c3cc(NC(=O)Cc4ccncc4)ccc3O[C@@H]2[C@H](CO)O1)NCc1ccccn1 | · | 5 | -1 | · | · | ·
CN1C(=O)c2cc(NC(=O)C3CC3)ccc2OC[C@H]2O[C@H](CC(=O)NCCN3CCCC3)CC[C@H]21 | · | -5 | 5 | · | · | ·
O=C(Nc1cccc(F)c1)N1CCCCN2[C@H](C1)[C@H](c1ccc(-c3ccccc3F)cc1)[C@@H]2CO | · | 9 | 14 | · | · | ·
CCOC(=O)C1CCCN(c2ncnc3c2cnn3-c2cccc(C)c2)C1 (stereo not given) | 40 | · | · | 4 | -2 | 20
O=C1N=C(N2CCN(c3ccccc3)CC2)S/C1=C\c1cn[nH]c1-c1ccccc1 | 26 | 60* | 3 | 10 | 23 | -5
